# Article PMC7862700, “An all-to-all approach to the identification of sequence-specific readers for epigenetic DNA modifications on cytosine”
# Experiments:
# Test in all cases: DAPPL (digital affinity profiling via proximity ligation, sequencing); 10 mM Tris-HCl pH 7.5, 50 mM NaCl, 1 mM DTT, 4% glycerol, room temperature, 30 min; GST-TFs on glutathione beads, 16-mer random dsDNA library, 0.1% formaldehyde crosslink after washing; high values mean tight binding
# Conditions in all cases: protein: recombinant; tags: N-terminal GST; dsDNA, one strand shown
# FLI1 = target: T1, FLI1 (Homo sapiens, UniProt Q01543 1-452)
# T1 sequence: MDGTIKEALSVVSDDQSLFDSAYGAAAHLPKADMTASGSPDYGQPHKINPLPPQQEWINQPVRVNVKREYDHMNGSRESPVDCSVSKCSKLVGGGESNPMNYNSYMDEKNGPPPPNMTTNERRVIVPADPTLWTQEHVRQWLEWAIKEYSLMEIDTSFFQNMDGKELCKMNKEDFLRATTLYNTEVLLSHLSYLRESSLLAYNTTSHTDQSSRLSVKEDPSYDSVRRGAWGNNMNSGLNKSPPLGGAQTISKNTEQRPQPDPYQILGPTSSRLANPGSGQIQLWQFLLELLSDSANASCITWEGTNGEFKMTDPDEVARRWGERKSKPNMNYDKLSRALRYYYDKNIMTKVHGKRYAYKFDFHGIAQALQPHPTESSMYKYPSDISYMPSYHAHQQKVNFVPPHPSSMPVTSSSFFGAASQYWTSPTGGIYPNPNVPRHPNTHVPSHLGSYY
# Method in brief: (§1)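 The binding signal reported is, for every hexamer, its read frequency for a factor over its read frequency for the tag-only sample. Reads came from pools of yeast-expressed, GST-fused human transcription factors on glutathione beads, barcoded with DNA and mixed with that sample, which were incubated with 200 nmole of a random double-stranded 16-mer DNA library in Tris/NaCl/DTT/glycerol buffer at room temperature for 30 min. After washing, the pools were crosslinked with 0.1% formaldehyde, proximity-ligated with BsaI/T4 ligase for 1 h at 37 °C, PCR-amplified and sequenced on an Illumina NextSeq500.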
# ELK1 = target: T2, ELK1 (Homo sapiens, UniProt P19419 1-428)
# T2 sequence: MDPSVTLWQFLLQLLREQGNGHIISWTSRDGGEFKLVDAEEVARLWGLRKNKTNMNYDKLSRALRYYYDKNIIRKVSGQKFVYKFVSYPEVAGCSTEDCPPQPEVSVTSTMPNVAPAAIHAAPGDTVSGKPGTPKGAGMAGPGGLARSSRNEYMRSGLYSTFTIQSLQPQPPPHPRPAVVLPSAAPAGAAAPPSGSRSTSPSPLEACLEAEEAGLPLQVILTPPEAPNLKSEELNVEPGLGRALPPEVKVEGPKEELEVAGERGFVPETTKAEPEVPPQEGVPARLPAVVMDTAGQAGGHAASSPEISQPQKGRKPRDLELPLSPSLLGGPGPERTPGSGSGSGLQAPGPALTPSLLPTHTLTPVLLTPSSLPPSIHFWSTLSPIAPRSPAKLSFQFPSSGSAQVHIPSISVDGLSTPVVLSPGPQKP
# Method in brief: as §1
# GABPA = target: T3, GABPA (Homo sapiens, UniProt Q06546 1-454)
# T3 sequence: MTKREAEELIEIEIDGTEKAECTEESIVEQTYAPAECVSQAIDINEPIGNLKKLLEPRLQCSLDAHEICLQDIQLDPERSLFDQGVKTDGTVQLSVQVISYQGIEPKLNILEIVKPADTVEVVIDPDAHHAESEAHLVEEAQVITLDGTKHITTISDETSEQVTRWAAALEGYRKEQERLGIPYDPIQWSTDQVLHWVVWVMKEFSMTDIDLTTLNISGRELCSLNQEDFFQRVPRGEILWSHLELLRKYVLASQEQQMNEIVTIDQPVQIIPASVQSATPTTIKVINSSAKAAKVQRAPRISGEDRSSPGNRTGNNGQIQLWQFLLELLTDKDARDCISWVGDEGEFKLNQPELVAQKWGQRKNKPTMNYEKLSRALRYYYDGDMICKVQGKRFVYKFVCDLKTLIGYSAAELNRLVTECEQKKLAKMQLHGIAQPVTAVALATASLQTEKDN
# Method in brief: as §1
# ERG = target: T4, ERG (Homo sapiens, UniProt P11308 1-479)
# T4 sequence: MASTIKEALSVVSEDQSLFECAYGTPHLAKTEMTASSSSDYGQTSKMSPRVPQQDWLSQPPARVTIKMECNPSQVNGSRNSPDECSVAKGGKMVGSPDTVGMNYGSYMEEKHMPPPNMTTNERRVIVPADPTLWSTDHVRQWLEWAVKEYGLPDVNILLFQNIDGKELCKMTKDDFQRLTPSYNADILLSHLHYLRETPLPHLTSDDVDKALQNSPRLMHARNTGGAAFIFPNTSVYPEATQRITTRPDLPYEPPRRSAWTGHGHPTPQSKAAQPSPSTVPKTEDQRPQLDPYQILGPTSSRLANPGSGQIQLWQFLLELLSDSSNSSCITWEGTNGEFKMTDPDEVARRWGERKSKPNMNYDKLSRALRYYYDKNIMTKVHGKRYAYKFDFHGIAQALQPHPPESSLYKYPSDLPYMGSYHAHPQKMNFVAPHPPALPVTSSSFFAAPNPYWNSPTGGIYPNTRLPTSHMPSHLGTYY
# Method in brief: as §1
# ELF1 = ELF1 (Homo sapiens, UniProt P32519 1-619)
# Method in brief: as §1
# EHF = target: T5, EHF (Homo sapiens, UniProt Q9NZC4 1-300)
# T5 sequence: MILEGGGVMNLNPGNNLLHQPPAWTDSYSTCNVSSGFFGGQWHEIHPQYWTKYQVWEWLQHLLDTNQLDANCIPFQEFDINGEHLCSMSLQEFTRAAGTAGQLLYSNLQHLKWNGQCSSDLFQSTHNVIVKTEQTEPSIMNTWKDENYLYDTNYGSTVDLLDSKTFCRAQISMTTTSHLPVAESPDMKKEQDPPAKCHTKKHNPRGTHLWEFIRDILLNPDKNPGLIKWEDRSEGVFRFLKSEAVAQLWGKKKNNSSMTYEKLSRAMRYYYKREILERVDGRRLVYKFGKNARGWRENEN
# Method in brief: as §1
# SPI1 = SPI1 (Homo sapiens, UniProt P17947 1-270)
# Method in brief: as §1
# SPIB = SPIB (Homo sapiens, UniProt Q01892 1-262)
# Method in brief: as §1
# ELK3 = target: T6, ELK3 (Homo sapiens, UniProt P41970 1-407)
# T6 sequence: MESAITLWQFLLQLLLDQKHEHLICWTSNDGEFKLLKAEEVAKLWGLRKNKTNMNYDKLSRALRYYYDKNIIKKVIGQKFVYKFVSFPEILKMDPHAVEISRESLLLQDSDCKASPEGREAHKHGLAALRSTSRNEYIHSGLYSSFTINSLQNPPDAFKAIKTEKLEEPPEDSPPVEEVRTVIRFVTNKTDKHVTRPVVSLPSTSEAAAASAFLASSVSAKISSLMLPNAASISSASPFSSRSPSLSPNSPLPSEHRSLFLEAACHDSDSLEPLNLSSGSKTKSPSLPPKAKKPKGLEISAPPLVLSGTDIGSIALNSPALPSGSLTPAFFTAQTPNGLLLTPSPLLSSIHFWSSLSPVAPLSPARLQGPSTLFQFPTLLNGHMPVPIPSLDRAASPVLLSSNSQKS
# Method in brief: as §1
# SPIB, sequence (Q01892 whole entry): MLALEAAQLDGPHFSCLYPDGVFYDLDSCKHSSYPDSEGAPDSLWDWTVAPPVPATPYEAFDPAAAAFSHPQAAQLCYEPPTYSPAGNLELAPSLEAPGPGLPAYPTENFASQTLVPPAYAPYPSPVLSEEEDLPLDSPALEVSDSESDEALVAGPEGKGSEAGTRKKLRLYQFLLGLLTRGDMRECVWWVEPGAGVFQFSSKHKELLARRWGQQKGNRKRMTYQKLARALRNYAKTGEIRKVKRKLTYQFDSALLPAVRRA
# ELF1, sequence (P32519 whole entry): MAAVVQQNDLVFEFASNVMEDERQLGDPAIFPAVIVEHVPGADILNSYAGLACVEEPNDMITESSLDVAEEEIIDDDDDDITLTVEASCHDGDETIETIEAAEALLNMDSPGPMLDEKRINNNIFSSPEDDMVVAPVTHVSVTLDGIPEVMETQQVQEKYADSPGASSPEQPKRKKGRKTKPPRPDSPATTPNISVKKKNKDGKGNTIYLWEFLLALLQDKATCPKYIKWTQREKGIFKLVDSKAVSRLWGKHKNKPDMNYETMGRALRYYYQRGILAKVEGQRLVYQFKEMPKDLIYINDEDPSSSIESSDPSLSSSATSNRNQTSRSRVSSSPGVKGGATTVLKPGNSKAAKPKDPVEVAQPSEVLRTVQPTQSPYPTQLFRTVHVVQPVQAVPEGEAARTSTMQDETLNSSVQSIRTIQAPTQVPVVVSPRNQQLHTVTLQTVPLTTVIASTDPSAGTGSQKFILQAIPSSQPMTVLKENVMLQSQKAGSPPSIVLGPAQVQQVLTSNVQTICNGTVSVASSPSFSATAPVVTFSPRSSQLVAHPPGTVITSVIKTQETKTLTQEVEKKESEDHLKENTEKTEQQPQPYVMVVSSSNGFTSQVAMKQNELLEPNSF
Sequence,binding signal (FLI1),binding signal (ELK1),binding signal (GABPA),binding signal (ERG),binding signal (ELF1),binding signal (EHF),binding signal (SPI1),binding signal (SPIB),binding signal (ELK3)
CCGGCA,"1.38 fold enrichment (6-mer frequency, TF over GST control)","1.37 fold enrichment (6-mer frequency, TF over GST control)","1.39 fold enrichment (6-mer frequency, TF over GST control)","1.53 fold enrichment (6-mer frequency, TF over GST control)","1.29 fold enrichment (6-mer frequency, TF over GST control)","1.4 fold enrichment (6-mer frequency, TF over GST control)","1.44 fold enrichment (6-mer frequency, TF over GST control)","1.53 fold enrichment (6-mer frequency, TF over GST control)","1.5 fold enrichment (6-mer frequency, TF over GST control)"
CTGACC,"1.4 fold enrichment (6-mer frequency, TF over GST control)","1.41 fold enrichment (6-mer frequency, TF over GST control)","1.41 fold enrichment (6-mer frequency, TF over GST control)","1.23 fold enrichment (6-mer frequency, TF over GST control)","1.46 fold enrichment (6-mer frequency, TF over GST control)","1.59 fold enrichment (6-mer frequency, TF over GST control)","1.25 fold enrichment (6-mer frequency, TF over GST control)","1.26 fold enrichment (6-mer frequency, TF over GST control)","1.33 fold enrichment (6-mer frequency, TF over GST control)"
CCCTTT,"1.47 fold enrichment (6-mer frequency, TF over GST control)","1.36 fold enrichment (6-mer frequency, TF over GST control)","1.51 fold enrichment (6-mer frequency, TF over GST control)","1.45 fold enrichment (6-mer frequency, TF over GST control)","1.36 fold enrichment (6-mer frequency, TF over GST control)","1.35 fold enrichment (6-mer frequency, TF over GST control)","1.96 fold enrichment (6-mer frequency, TF over GST control)","1.49 fold enrichment (6-mer frequency, TF over GST control)","1.43 fold enrichment (6-mer frequency, TF over GST control)"
ATCTCA,"1.17 fold enrichment (6-mer frequency, TF over GST control)","1.18 fold enrichment (6-mer frequency, TF over GST control)","1.15 fold enrichment (6-mer frequency, TF over GST control)","1.11 fold enrichment (6-mer frequency, TF over GST control)","1.2 fold enrichment (6-mer frequency, TF over GST control)","1.25 fold enrichment (6-mer frequency, TF over GST control)","1.12 fold enrichment (6-mer frequency, TF over GST control)","1.19 fold enrichment (6-mer frequency, TF over GST control)","1.18 fold enrichment (6-mer frequency, TF over GST control)"
TTGCTG,"1.25 fold enrichment (6-mer frequency, TF over GST control)","1.13 fold enrichment (6-mer frequency, TF over GST control)","1.21 fold enrichment (6-mer frequency, TF over GST control)","1.13 fold enrichment (6-mer frequency, TF over GST control)","1.29 fold enrichment (6-mer frequency, TF over GST control)","1.25 fold enrichment (6-mer frequency, TF over GST control)","1.18 fold enrichment (6-mer frequency, TF over GST control)","1.28 fold enrichment (6-mer frequency, TF over GST control)","1.33 fold enrichment (6-mer frequency, TF over GST control)"
TCCTGG,"1.66 fold enrichment (6-mer frequency, TF over GST control)","1.47 fold enrichment (6-mer frequency, TF over GST control)","1.69 fold enrichment (6-mer frequency, TF over GST control)","1.85 fold enrichment (6-mer frequency, TF over GST control)","1.69 fold enrichment (6-mer frequency, TF over GST control)","1.66 fold enrichment (6-mer frequency, TF over GST control)","1.63 fold enrichment (6-mer frequency, TF over GST control)","1.74 fold enrichment (6-mer frequency, TF over GST control)","1.55 fold enrichment (6-mer frequency, TF over GST control)"
AAAAAA,"1.29 fold enrichment (6-mer frequency, TF over GST control)","1.28 fold enrichment (6-mer frequency, TF over GST control)","1.3 fold enrichment (6-mer frequency, TF over GST control)","1.2 fold enrichment (6-mer frequency, TF over GST control)","1.32 fold enrichment (6-mer frequency, TF over GST control)","1.45 fold enrichment (6-mer frequency, TF over GST control)","1.52 fold enrichment (6-mer frequency, TF over GST control)","1.4 fold enrichment (6-mer frequency, TF over GST control)","1.41 fold enrichment (6-mer frequency, TF over GST control)"
CTATCG,"1.13 fold enrichment (6-mer frequency, TF over GST control)","1.14 fold enrichment (6-mer frequency, TF over GST control)","1.05 fold enrichment (6-mer frequency, TF over GST control)","1.09 fold enrichment (6-mer frequency, TF over GST control)","1.11 fold enrichment (6-mer frequency, TF over GST control)","1.07 fold enrichment (6-mer frequency, TF over GST control)","1.13 fold enrichment (6-mer frequency, TF over GST control)","1.11 fold enrichment (6-mer frequency, TF over GST control)","1.08 fold enrichment (6-mer frequency, TF over GST control)"
